Laboratory results published in the supplement of paper PMC10849652.
The full data set covers some 7,900 targets. This sample favours those with a hit. About 0.6% of all pairs of compound and target were hits.

Legend:
Experiment in all cases: log2 fold change, soluble protein after heating vs DMSO (PISA); higher = thermal stabilisation; K562 cells, 10 uM, 30 min; active = over 0.2 and 3.5 SD of the protein, either way, in both replicates (recomputed)
erlotinib = compound: C#Cc1cccc(Nc2ncnc3cc(OCCOC)c(OCCOC)cc23)c1 [erlotinib]
How it was run: (§1)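 Thermal stability values are relative to control samples and come from duplicates. They are expressed as log2 fold changes. For measurement, K562 cells (2×10^6 cells/mL) received 10 μM compound for 30 min, and aliquots were heated for 3 min over 48°C-58°C, pooled, and extracted at 4°C in PBS with 0.5% NP-40. Soluble protein, the supernatant after 21,000xg for 90 min, was quantified by TMTpro 16plex LC-MS/MS with equalised channel sums.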

[1] = compound: C/C(=N\NC(=O)C1=CC(=CC=C1)S(=O)(=O)N2CCOCC2)/C3=C(C=CC(=C3)Cl)O
How it was run: as §1

[2] = compound: C1=CC(=C(C=C1Cl)C2=NC3=NC=CN=C3C(=N2)NC4=CC=NC=C4)F
How it was run: as §1

[3] = compound: C1=CC(=CC=C1C2=NC3=C(N2)C=C(C=C3)C(=O)N)OC4=CC=C(C=C4)Cl
How it was run: as §1

[4] = compound: C1=CC2=C(C=CC(=C2)/C=C\3/C(=O)NC(=NCC4=CC=CS4)S3)N=C1
How it was run: as §1

[5] = compound: C1=CC2=NC=CN=C2C=C1/C=C/3\C(=O)NC(=O)S3
How it was run: as §1

[6] = compound: C1=CC=C(C=C1)C2=NC(=C(N2)C3=CC=NC=C3)C4=CC(=C(C=C4)Cl)O
How it was run: as §1

[7] = compound: C1=CC=C2C(=C1)C3=NNC4=CC=CC(=C43)C2=O
How it was run: as §1

[8] = compound: C1CCN(C1)C(=O)NC2=CC=CC(=C2)NC3=NC=C(C(=N3)NCCC4=CN=CN4)Br
How it was run: as §1

[9] = compound: C1CN(CCC1(CC2=CC=C(C=C2)Cl)N)C3=NC=NC4=C3C=CN4
How it was run: as §1

IRAK-1-4 Inhibitor I = compound: C1COCCN1CCN2C3=CC=CC=C3N=C2NC(=O)C4=CC(=CC=C4)[N+](=O)[O-] [IRAK-1-4 Inhibitor I]
How it was run: as §1

ibrutinib = compound: C=CC(=O)N1CCC[C@@H](n2nc(-c3ccc(Oc4ccccc4)cc3)c3c(N)ncnc32)C1 [ibrutinib]
How it was run: as §1

[10] = compound: CC(=O)c1cnc2ccc(-c3cc(Cl)c(O)c(Cl)c3)nc2c1N[C@H]1CC[C@H](CN(C)C)CC1
How it was run: as §1

ralimetinib = compound: CC(C)(C)Cn1c(N)nc2ccc(-c3[nH]c(C(C)(C)C)nc3-c3ccc(F)cc3)nc21 [ralimetinib]
How it was run: as §1

[11] = compound: CC(C)(O)CC(=O)NCCn1ccc2ncnc(Nc3ccc(Oc4cccc(C(F)(F)F)c4)c(Cl)c3)c21
How it was run: as §1

[12] = compound: CC(C)C1=C2N=C(C=C(N2N=C1)NCC3=CC=CC=C3)NCCCCCCN
How it was run: as §1

[13] = compound: CC(C)C[C@@H](C=O)NC(=O)[C@H](CC(C)C)NC(=O)[C@H](CC(C)C)NC(=O)OCc1ccccc1
How it was run: as §1

pinometostat = compound: CC(C)N(C[C@H]1O[C@@H](n2cnc3c(N)ncnc32)[C@H](O)[C@@H]1O)[C@H]1C[C@@H](CCc2nc3cc(C(C)(C)C)ccc3[nH]2)C1 [pinometostat]
How it was run: as §1

[14] = compound: CC1=C(C(CC(=O)N1)C2=CC=C(C=C2)C(F)(F)F)C(=O)NC3=C(C=C4C(=C3)C=NN4)F
How it was run: as §1

[15] = compound: CC1=C(C2=C(C=C1)C(=O)C3=CC=CC=C3N2CCCN)C
How it was run: as §1

Measured: log2 fold change

ALDH6A1 (UniProt Q02252)
Chain of UniProt Q02252 (Q02252 whole entry, looked up): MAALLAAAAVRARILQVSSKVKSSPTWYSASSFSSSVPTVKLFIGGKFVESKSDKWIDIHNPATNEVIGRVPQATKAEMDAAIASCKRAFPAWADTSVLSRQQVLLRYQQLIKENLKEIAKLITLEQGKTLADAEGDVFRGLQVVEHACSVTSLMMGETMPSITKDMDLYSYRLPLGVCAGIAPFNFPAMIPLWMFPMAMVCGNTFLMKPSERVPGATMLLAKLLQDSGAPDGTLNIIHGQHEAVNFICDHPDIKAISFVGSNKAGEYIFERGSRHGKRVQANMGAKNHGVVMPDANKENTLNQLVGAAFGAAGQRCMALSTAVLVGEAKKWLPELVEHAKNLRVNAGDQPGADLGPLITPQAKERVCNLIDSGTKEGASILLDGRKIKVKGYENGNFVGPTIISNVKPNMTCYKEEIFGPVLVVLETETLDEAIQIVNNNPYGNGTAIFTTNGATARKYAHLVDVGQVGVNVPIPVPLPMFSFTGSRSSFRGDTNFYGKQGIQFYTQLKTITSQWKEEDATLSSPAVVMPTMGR
inactive: erlotinib 0.067 | [1] -0.02 | [2] 0.061 | [3] -0.144 | [4] 0.074 | [5] -0.043 | [6] 0.038 | [7] -0.038 | [8] -0.03 | [9] 0.043 | IRAK-1-4 Inhibitor I 0.004 | ibrutinib -0.023 | [10] -0.041 | ralimetinib 0.019 | [11] -0.155 | [12] -0.068 | [13] -0.002 | pinometostat -0.01 | [14] -0.004 | [15] 0.018

ALKBH5 (UniProt Q6P6C2)
Chain of UniProt Q6P6C2 (Q6P6C2 whole entry, looked up): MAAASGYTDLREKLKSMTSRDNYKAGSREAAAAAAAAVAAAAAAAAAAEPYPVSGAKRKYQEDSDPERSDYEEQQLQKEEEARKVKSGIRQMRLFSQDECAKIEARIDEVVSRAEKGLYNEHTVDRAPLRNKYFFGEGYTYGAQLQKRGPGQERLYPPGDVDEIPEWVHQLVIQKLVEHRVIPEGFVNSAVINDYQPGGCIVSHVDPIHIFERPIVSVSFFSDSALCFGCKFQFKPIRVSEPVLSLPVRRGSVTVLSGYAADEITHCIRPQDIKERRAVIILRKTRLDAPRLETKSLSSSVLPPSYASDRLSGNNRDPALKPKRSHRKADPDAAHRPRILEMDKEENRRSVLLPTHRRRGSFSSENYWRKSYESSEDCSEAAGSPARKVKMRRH
inactive: erlotinib 0.176 | [2] -0.126 | [3] 0.139 | [4] 0.056 | [5] -0.067 | [6] 0.015 | [7] -0.032 | [8] -0.087 | [9] 0.113 | IRAK-1-4 Inhibitor I 0.015 | ibrutinib 0.05 | [10] 0.053 | ralimetinib 0.049 | [11] 0.025 | [12] 0.198 | [13] -0.016 | pinometostat -0.013 | [14] 0.029 | [15] 0.086
active: [1] -0.637

ATP6AP1 (UniProt Q15904)
Chain of UniProt Q15904 (Q15904 whole entry, looked up): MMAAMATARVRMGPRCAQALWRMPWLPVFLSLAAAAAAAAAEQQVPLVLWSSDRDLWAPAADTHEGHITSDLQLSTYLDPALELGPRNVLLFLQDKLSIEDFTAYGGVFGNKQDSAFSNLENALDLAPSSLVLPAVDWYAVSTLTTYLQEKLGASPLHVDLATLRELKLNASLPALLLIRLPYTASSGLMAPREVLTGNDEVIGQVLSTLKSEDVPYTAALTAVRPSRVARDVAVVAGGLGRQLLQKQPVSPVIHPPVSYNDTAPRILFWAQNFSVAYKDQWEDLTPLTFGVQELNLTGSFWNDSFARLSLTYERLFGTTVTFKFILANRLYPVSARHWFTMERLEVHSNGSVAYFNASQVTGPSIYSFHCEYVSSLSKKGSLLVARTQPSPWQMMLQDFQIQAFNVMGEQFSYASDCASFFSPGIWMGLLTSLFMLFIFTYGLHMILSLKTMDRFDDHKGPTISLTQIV
inactive: erlotinib -0.009 | [1] -0.031 | [2] -0.036 | [3] 0.029 | [4] -0.08 | [5] -0.022 | [6] -0.128 | [7] -0.004 | [8] 0.01 | [9] -0.079 | IRAK-1-4 Inhibitor I -0.02 | ibrutinib 0 | [10] -0.035 | ralimetinib 0.01 | [11] 0.035 | [12] -0.091 | [13] 0.02 | pinometostat 0.101 | [14] 0.047 | [15] -0.024

ARFRP1 (UniProt Q13795)
Chain of UniProt Q13795 (Q13795 whole entry, looked up): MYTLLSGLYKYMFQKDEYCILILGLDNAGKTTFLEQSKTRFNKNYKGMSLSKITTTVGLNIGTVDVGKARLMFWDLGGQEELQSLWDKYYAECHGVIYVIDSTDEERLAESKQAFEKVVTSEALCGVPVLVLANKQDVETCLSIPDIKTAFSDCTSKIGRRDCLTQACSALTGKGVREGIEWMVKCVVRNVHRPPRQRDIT
inactive: erlotinib -0.018 | [1] -0.017 | [2] 0.096 | [3] 0.008 | [4] 0.12 | [5] 0.048 | [6] 0.057 | [7] 0.015 | [8] -0.013 | [9] 0.032 | IRAK-1-4 Inhibitor I -0.083 | ibrutinib 0.031 | [10] 0.02 | ralimetinib 0.004 | [11] -0.041 | [12] -0.028 | [13] -0.073 | pinometostat 0.017 | [14] -0.044 | [15] 0.075

ACADVL isoform 3 (UniProt P49748)
Chain of UniProt P49748 (P49748 whole entry, looked up): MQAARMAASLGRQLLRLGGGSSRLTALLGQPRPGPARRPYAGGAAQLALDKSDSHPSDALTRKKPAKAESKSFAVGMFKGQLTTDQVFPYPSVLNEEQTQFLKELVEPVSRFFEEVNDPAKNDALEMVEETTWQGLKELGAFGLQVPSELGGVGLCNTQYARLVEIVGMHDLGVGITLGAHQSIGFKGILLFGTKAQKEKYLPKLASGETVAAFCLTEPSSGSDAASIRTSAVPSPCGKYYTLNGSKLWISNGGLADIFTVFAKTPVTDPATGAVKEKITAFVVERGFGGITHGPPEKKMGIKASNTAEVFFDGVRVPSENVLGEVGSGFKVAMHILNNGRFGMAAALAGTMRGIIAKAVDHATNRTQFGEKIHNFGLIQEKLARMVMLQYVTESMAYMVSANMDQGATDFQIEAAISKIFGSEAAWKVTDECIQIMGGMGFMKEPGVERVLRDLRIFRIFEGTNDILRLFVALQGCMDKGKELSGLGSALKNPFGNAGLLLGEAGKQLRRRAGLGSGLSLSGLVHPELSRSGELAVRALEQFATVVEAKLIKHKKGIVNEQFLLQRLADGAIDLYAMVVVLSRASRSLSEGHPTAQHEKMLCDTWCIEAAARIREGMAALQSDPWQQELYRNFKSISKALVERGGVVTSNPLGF
active: [3] 0.291
inactive: erlotinib 0.008 | [1] 0.015 | [2] 0.035 | [4] 0.023 | [5] 0.055 | [6] 0.027 | [7] 0.155 | [8] 0.025 | [9] 0.043 | IRAK-1-4 Inhibitor I 0.038 | ibrutinib -0.002 | [10] 0.005 | ralimetinib -0.015 | [11] -0.016 | [12] -0.013 | [13] -0.025 | pinometostat -0.067 | [14] -0.032 | [15] 0.002

ARL1 (UniProt P40616)
Chain of UniProt P40616 (P40616 whole entry, looked up): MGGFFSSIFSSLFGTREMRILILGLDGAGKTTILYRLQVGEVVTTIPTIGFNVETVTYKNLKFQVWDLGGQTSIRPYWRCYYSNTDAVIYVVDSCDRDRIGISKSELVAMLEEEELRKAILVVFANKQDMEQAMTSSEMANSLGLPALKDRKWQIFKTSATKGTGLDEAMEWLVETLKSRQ
inactive: erlotinib 0.049 | [1] 0.063 | [2] 0.072 | [3] -0.091 | [4] 0.027 | [5] -0.028 | [6] 0.13 | [7] 0.084 | [8] -0.076 | [9] 0.055 | IRAK-1-4 Inhibitor I 0.007 | ibrutinib -0.031 | [10] -0.06 | ralimetinib 0.029 | [11] -0.09 | [12] 0.044 | [13] -0.049 | pinometostat -0.039 | [14] -0.065 | [15] 0.066

ALG3 (UniProt Q92685)
Chain of UniProt Q92685 (Q92685 whole entry, looked up): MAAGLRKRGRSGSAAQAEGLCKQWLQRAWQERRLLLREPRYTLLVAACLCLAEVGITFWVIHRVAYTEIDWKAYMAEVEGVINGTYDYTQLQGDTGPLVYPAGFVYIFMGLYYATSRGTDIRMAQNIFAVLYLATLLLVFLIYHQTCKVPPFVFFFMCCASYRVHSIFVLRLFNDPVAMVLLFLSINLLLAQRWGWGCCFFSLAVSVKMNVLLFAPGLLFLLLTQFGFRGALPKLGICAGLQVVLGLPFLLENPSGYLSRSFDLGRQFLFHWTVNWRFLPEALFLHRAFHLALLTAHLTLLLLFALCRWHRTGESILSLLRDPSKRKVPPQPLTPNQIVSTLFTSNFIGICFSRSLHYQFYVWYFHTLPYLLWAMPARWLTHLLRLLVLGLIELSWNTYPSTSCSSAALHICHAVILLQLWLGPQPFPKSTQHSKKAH
inactive: erlotinib 0.024 | [1] 0.127 | [2] 0.07 | [3] -0.081 | [4] 0.03 | [5] -0.002 | [6] 0.022 | [7] -0.011 | [8] -0.133 | [9] 0.103 | IRAK-1-4 Inhibitor I -0.081 | ibrutinib -0.022 | [10] -0.08 | ralimetinib -0.08 | [11] -0.034 | [12] -0.267 | [13] -0.038 | pinometostat -0.075 | [14] -0.037 | [15] -0.045

AUP1 (UniProt Q9Y679)
Chain of UniProt Q9Y679 (Q9Y679 whole entry, looked up): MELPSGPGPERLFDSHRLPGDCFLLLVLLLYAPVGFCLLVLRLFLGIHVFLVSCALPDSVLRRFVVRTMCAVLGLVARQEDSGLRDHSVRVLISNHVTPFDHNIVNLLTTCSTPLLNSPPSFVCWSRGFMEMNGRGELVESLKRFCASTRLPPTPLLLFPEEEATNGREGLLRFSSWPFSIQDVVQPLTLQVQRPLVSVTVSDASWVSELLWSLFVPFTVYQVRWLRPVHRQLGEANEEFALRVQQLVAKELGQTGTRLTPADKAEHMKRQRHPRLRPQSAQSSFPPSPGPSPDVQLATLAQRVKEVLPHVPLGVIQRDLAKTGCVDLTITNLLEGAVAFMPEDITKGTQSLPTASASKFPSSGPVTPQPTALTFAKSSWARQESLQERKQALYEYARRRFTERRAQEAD
inactive: erlotinib 0.018 | [1] 0.055 | [2] 0.068 | [3] 0.049 | [4] 0.006 | [5] 0.055 | [6] 0.078 | [7] 0.004 | [8] -0.031 | [9] -0.018 | IRAK-1-4 Inhibitor I 0.035 | ibrutinib -0.026 | [10] 0.003 | ralimetinib 0.007 | [11] -0.164 | [13] -0.033 | pinometostat 0.011 | [14] -0.036 | [15] 0.08
active: [12] -0.482
